From PubChem BioAssay (NCATS) come the findings set out here.

Records with an inconclusive call do not appear. Unmarked numbers belong to inactive results. Activity calls are given as the source filed them. The call rests on the fitted dose curve; in most records, active means well fitted inhibition curve with a large enough effect; inconclusive means small, poorly fitted or top-dose-only effect; inactive means no such curve, though single readings can be large or run the other way.
Potency means the concentration at half of the fitted maximal effect.

Chain of N-terminal Xaa-Pro-Lys N-methyltransferase 1 (Homo sapiens) (Q9BV86 whole entry, looked up): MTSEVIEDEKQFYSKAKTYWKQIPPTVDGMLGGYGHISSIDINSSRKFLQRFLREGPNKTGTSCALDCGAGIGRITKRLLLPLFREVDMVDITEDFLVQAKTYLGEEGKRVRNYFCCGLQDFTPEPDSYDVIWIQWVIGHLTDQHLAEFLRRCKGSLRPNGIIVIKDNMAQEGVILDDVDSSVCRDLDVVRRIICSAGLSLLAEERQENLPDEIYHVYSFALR

In the experiment the target is N-terminal Xaa-Pro-Lys N-methyltransferase 1 (Homo sapiens) (UniProt Q9BV86). In words: Confirmatory qHTS for Inhibitors of N-terminal methyltransferase 1 (NTMT1): MTaseGlo Assay (AID 1645874). Further: nearly all actives have a fitted effect of over 65% in size.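 On activity change, negative = inhibition: luminescence from SAH made as NTMT1 methylates SPKRIA peptide using SAM; 0% = DMSO control and -100% = no-enzyme control.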 The settings on record: NTMT1 enzyme, MTase-Glo SAH luminescence; series mostly up to 100 µM; activity change, negative = inhibition: at the top concentration. In outline:
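NTMT1 (125 nM) preincubated 15 min with compound and 100 uM SAM, then 1 uM SPKRIA peptide added for 30 min at room temperature. SAH detected by MTase-Glo luminescence; normalized to no-enzyme and DMSO controls, fitted to 4-parameter Hill.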
As for `Cc1cc(N2CCOCC2)cc2[nH]c(-c3c(NC[C@@H](O)c4cccc(Cl)c4)cc[nH]c3=O)nc12`, the “activity change, negative = inhibition” value was -8.3%.

On to `C[C@@H](Oc1cc(-c2cnn(C3CCNCC3)c2)cnc1N)c1c(Cl)ccc(F)c1Cl`, for which the Potency is 39.8 µM (active). Still for that read-out and setting: the value for `Cc1cc(Nc2cc(CN3CCOCC3)c3nc(C)c(Cc4ccc(Cl)cc4F)n3n2)n[nH]1` was 20.5 µM (active); that for `Fc1cc(-c2cccc3ncc(-c4cnn(C5CCNCC5)c4)nc23)cc(F)c1CN1CCOCC1` was 39.8 µM (active); that for `O=C(NCCCNc1nc(Nc2cccc(NC(=O)N3CCCC3)c2)ncc1I)c1cccs1` was 6.76 µM (active). Same read-out and setting: the same measure for `OCCCNc1cc(-c2ccnc(Nc3cccc(Cl)c3)n2)ccn1`: 22.4 µM (active); for `C#Cc1cccc(Nc2ncnc3cc(OC)c(OCCCCCCC(=O)NO)cc23)c1`: 31.2 µM (active). Turning to `COc1cc2c(NC3CCN(C(C)C)CC3)nc(C3CCCCC3)nc2cc1OCCCN1CCCC1`, the “activity change, negative = inhibition” value is -19.4%. On the same count and under the same terms, the value for `COc1ccc(-c2cc3c(C)nc(N)nc3n(C3CCC(OCCO)CC3)c2=O)cn1` (stereo unspecified) was -9.15%. Consider `O=C(O)c1ccc2c(c1)nc(Nc1cccc(Cl)c1)c1ccncc12`, for which the Potency is 28.2 µM (active). For `OCc1ccc(-c2ccc(-c3ccc(CO)s3)o2)s1`, the “activity change, negative = inhibition” value was -10.7% [at 51.5 µM].
